SMILES strings stand for the structures. Among all 94,000 compounds or so, about 20 (0.02%) were called active. Inconclusive results (about 1%) are left out. Calls come from the whole dose curve; as a rule, active = well fitted activation curve with a large enough effect; inconclusive = small, poorly fitted or top-dose-only effect; inactive = flat fitted curve, though single readings scatter. A selection follows.

The experiment can be described thus: qHTS of alpha-syn Inhibitors: NCGC Sytravon Library Screen. The note with it: S. cerevisiae alpha-synuclein toxicity rescue, BacTiter-Glo growth, 24 h; series mostly up to 46.1 µM. The source says:
The goal of this project is to identify new chemical probes capable of reversing the toxicity associated with the Parkinson disease-related protein, alpha-synuclein. Compounds will be selected on their ability to restore growth in yeast cells expressing toxic levels of alpha-synuclein. These compounds will provide a complementary approach to deciphering the tangled mechanisms of toxicity and protection that we have uncovered through genome-wide genetic screens and are beginning to uncover in a large-scale proteomics analysis with mass spectroscopy. To this end, a miniaturized assay was developed to be screened against the Molecular Libraries Small Molecule Repository (MLSMR) to discover alpha-synuclein inhibitors. […] The phenotype of interest will be that of an Activator and this screen is run against the NCGC Sytravon Library collection. NIH Chemical Genomics Center [NCGC] NIH Molecular Libraries Probe Centers Network [MLPCN] MLPCN Grant: NS060957 Assay Submitter (PI): Susan Lindquist, Whitehead Institute/MIT
Dispense 2.5 microL yeast galactose medium per 1536-well plate, pin compound, dispense 2.5 microL alpha-synuclein expressing yeast in galactose medium at OD600=0.02 (pregrown in raffinose medium to mid-log phase) per well, incubate for 24 hr at 30 deg C, and cell growth will be measured using 5 microL of Bactiter/Glo reagent to entire plate and read using Luminescence Protocol in ViewLux.
A general note: In qHTS, concentration-response curves come from the screen itself.
With `COc1cc(CNC2CCCC2)c(Br)cc1OCc1ccccc1`, the compound was classed as inactive.

`Cc1ccc(C(=O)N[C@H](C(=O)N2CCN(c3ncccn3)CC2)C(C)C)cc1`: the result was inactive. Take `Cc1nnc(SC(C(=O)c2ccccc2)c2ccccc2)[nH]c1=O` (centres undefined): the compound was called inactive. As for `CCOC(=O)C1=C(CC)OC(N)=C(C#N)C1c1ccc(F)cc1F` (centres undefined), the result was inactive. To `COc1ccc(NC(=O)C2=C(C)NC(=O)NC2c2ccccc2[N+](=O)[O-])cc1` (centres undefined) belongs “inactive”. The same measure for `NC(=O)CCN1CCN(S(=O)(=O)/C=C/c2ccccc2)CC1`: “inactive”; for `COc1ccccc1N1CCN(CC(=O)NCCc2ccc(S(N)(=O)=O)cc2)CC1`: “inactive”; for `O=C(O)Cc1csc(-c2cccc(Oc3ccccc3)c2)n1`: “inactive”. Turning to `O=C(CN1CCCCCC1)NCCN1C(=O)S/C(=C\c2ccccc2Cl)C1=O`, the outcome was inactive. In the case of `CCOC(=O)c1cnn2c(SC)ncnc12`, the compound was called inactive. To `CCCCN1C(=O)C(CC(=O)NCc2cccs2)CC(C(=O)N2CCOCC2)=C1C` (centres undefined) belongs “inactive”. As to `OCCC#Cc1ccc(CN2CCN(Cc3ccsc3)C(CCO)C2)cc1` (centres undefined), the compound was classed as inactive. Take `CCC(CC)C(=O)Nc1c2c(nn1-c1ccc(C)cc1)CS(=O)(=O)C2`: the call was inactive. As to `Cc1cccc(NC(=O)CCn2c(=O)oc3ccccc32)c1`, the outcome was inactive. Regarding `CCCCN(C(=O)CSCc1ccc(C)cc1)c1c(N)n(Cc2ccccc2)c(=O)[nH]c1=O`, the compound was called inactive. Take `O=C(CN1CCCSc2ccccc21)N1CCN(S(=O)(=O)c2ccccc2)CC1`: the compound was classed as inactive. As to `O=C(C1CCCO1)N1CCN(C(=O)C23CC4CC(CC(C4)C2)C3)CC1` (centres undefined), the compound was called inactive. As to `CCOC(=O)C(C(=O)c1ccccc1)C(c1ccccc1)c1nccc2ccccc12` (centres undefined), the compound was called inactive. As to `COc1cccc(N2CC(C(=O)NCc3n[nH]c(=O)c4ccccc34)CC2=O)c1` (centres undefined), the compound was classed as inactive. As to `CCCCS(=O)c1snnc1C` (centres undefined), the compound was classed as inactive. For the compound `Cc1ccc(NC(=O)NC(=O)N(C2CCCCC2)S(=O)(=O)c2ccccc2)cc1`, the result was inactive. Regarding `O=C(Nc1ccccc1C(=O)N1CCOCC1)c1ccc(CSc2ccccc2)cc1`, the compound was classed as inactive. `CCN(CC)C(=O)C1=C(C)N(Cc2ccc(OC)cc2)C(=O)C(CC(=O)NCCCCc2ccccc2)C1` (centres undefined): the call was inactive.

For the compound `CN(C)CCOCCOc1ccc(Cl)c2ccccc12`, the compound was called inactive. With `O=C(Nc1cccc([N+](=O)[O-])c1)Nc1ccc(Cl)cn1`, the call was inactive. As to `O=C(NCC(F)(F)F)c1ccc(S(=O)(=O)NCCc2ccc3c(c2)OCCO3)cc1`, the outcome was inactive.

For `CC(=O)c1cnc(SCC(=O)O)nc1C`, the result was inactive. Take `CN(C(=O)COC(=O)c1ccc(Br)o1)c1c(N)n(Cc2ccccc2)c(=O)[nH]c1=O`: the outcome was inactive.

On to `COc1ccc(CNC(=O)C2CCN(S(=O)(=O)c3ccc(SC)cc3)CC2)cc1`, for which the compound was classed as inactive.

(Values after PubChem BioAssay AID1347070 (National Center for Advancing Translational Sciences (NCATS), 2019).)
